These results are taken from PubChem BioAssay (NCATS).

For assay [1], the target named is Lysosomal acid glucosylceramidase (Homo sapiens) (UniProt P04062). Kind of assay: Glucocerebrosidase-p2 (AID 348; in the data active = potency below about 10 µM; also: potency is read from the fitted curve at half-maximal effect). As to conditions: purified GBA, blue fluorogenic substrate, 40 min. Summed up: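 Normal human glucocerebrosidase (0.2 nM) with blue fluorogenic substrate (80 uM final) in citrate/phosphate pH 5.9 with 10mM sodium taurocholate, 0.01% tween-20; 40 min RT, NaOH/glycine stop; fluorescence Ex 365/Em 440; AC50 from a titration from 0.6 nM upwards.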
Chain of Lysosomal acid glucosylceramidase (Homo sapiens) (P04062 whole entry, looked up): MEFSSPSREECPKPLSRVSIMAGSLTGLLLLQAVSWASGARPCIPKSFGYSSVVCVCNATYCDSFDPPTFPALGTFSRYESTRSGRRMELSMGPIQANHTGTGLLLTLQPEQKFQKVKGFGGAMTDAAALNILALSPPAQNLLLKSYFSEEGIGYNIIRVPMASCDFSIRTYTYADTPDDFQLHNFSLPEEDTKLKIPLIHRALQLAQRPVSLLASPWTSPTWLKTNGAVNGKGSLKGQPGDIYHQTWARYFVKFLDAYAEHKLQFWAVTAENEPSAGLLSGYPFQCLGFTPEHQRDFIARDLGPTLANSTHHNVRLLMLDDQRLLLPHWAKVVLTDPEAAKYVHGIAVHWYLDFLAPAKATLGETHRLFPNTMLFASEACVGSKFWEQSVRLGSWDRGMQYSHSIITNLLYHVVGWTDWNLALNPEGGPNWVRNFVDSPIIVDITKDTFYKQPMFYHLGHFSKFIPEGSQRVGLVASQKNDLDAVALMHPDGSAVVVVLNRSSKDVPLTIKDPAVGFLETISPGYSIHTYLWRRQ

Assay [2] can be described thus: AP1 Signaling Pathway (AID 357).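 Also: ME-180 reporter cells stimulated with EGF at its EC50 level; % is scaled to controls: 0 for no effect and ±100 for the full control effect.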 As to conditions: ME-180 AP-1-bla reporter, EGF-induced, beta-lactamase ratio, 5 h. Summed up:
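In this screen, ME-180 cells in Opti-MEM with 0.5% dialyzed FBS received EC50 EGF and compound titrations for 5 h. AP-1 reporter beta-lactamase was detected via CCF4 ratio, giving AC50 for positive and negative modulators.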

A short description of assay [3]: Stat Signaling Pathway (AID 446).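 Also: ME-180 cervical cancer cells given 40 pM IL-6 alongside compound; SIE-controlled beta-lactamase reporter measured as 460/530 nm FRET emission ratio; % is scaled to controls: 0 for no effect and ±100 for the full control effect.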 As to conditions: ME-180 (cervical carcinoma) SIE beta-lactamase reporter, IL-6 stimulated, 5 h. The procedure, abridged:
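Emission at 460 and 530 nm (excitation 405 nm) reports SIE-controlled beta-lactamase in ME-180 cells. Cells received compound with 40 pM IL-6 for 5 hrs at 37 C; data scaled between 300 pM IL-6 and 125 nM JAK-inhibitor controls.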

The target in assay [4] is Glucocorticoid receptor (Homo sapiens) (UniProt P04150). Description: GR-GFP Redistribution (AID 450;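 active = compounds whose dose series gives a full or clear partial fitted curve of increased nuclear translocation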; also: potency is read from the fitted curve at half-maximal effect). As to conditions: U2OS GR-GFP nuclear translocation, laser cytometry, 2 h.
Chain of Glucocorticoid receptor (Homo sapiens) (P04150 whole entry, looked up): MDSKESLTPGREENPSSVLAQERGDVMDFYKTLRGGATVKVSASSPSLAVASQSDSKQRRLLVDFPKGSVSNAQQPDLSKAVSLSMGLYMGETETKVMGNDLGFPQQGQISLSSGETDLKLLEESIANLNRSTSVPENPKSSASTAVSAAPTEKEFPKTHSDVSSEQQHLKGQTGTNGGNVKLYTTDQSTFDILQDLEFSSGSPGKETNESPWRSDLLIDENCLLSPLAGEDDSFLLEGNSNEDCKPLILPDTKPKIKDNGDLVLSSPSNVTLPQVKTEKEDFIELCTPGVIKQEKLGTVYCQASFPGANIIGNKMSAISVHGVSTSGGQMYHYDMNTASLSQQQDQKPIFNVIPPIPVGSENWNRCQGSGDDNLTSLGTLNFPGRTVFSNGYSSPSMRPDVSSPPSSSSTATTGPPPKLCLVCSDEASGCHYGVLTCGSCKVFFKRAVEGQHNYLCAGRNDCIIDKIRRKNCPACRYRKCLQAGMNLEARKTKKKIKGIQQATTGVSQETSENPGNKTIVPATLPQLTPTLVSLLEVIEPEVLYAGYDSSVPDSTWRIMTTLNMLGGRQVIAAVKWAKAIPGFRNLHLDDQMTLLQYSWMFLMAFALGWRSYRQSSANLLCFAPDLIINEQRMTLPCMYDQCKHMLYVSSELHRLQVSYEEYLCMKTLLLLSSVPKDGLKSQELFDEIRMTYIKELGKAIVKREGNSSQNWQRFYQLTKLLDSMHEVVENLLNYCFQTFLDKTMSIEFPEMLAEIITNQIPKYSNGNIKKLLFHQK
For assay [5] the target is unchanged. Description: GR-EFC Redistribution (AID 451; calls by dose curve; also: potency is read from the fitted curve at half-maximal effect). As to conditions: CHO-K1 GR-EFC translocation, beta-gal luminescence, 2 h. Summed up:
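Translocation of GR-ED fusion to nuclear EA restores b-gal, read by luminescence after 1 h room-temperature detection. Engineered CHO-K1 biosensor cells, 1,000/well, exposed 2 h at 37 C to titrations up to 46 uM final.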

Assay [6] deals with Mitogen-activated protein kinase 10 (Mus musculus) (UniProt Q61831). Description: JNK3 AlphaScreen Assay (AID 530).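 Also: kinase came from lysate of stimulated human HepG2 cells; signal reports phosphorylation of biotinylated GST-cJun 1-79 at Ser73 with 10 µM ATP; % is scaled to controls: 0 for no effect and ±100 for the full control effect.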 As to conditions: JNK3 lysate, c-Jun phosphorylation; series mostly up to 57.1 µM. The procedure, abridged:
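Kinase buffer: 20 mM Tris-HCl pH 7.6, 10 mM MgCl2, 1 mM DTT, 0.1 mM Na3VO4, 0.01% Tween-20; ATP 10 uM. Substrate biotin-GST-cJun(1-79), enzyme from activated HepG2 lysates. Detection by Ser73 phospho-antibody AlphaScreen.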

The target in assay [7] is 3',5'-cyclic-AMP phosphodiesterase 4B (Homo sapiens) (UniProt Q07343). Kind of assay: qHTS Assay for Inhibitors of PDE-IV (AID 607; active = well fitted activation curve with a large enough effect in the main read-out, with a control signal flat, not every such curve was filed as active; also: % of control where 0% means no effect). As to conditions: HEK293 ACTOne CNG channel cells, membrane potential fluorescence; series mostly up to 22.9 µM. Summed up: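 The readout is membrane depolarisation from a cAMP-sensing CNG channel, detected with a potential dye at ex 535/em 590. Cells were HEK293-derived (endogenous PDE-IV) at 1000 cells/well, titrated up to 22.9 uM final.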
Chain of 3',5'-cyclic-AMP phosphodiesterase 4B (Homo sapiens) (Q07343 whole entry, looked up): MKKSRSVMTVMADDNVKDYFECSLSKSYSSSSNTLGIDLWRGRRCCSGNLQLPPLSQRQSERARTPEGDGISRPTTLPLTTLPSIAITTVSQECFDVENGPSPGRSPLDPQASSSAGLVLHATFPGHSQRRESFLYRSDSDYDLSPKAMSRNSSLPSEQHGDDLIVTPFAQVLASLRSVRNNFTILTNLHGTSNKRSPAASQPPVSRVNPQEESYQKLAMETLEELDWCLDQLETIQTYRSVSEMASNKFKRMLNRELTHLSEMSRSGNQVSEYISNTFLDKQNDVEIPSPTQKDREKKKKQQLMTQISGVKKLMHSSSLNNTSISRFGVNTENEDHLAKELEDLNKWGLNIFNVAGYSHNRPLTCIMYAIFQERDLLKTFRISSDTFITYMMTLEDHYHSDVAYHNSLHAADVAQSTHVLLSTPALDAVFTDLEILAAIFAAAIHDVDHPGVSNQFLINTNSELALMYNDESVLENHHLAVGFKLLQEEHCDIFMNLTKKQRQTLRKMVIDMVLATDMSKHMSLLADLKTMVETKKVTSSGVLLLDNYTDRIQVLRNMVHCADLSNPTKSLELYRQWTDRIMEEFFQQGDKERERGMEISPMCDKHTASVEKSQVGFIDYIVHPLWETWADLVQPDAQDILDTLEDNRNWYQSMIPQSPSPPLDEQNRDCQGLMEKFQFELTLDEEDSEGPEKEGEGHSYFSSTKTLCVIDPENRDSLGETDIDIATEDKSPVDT
(In general: In qHTS, concentration-response curves come from the screen itself.)

A short description of assay [8]: NFAT Signaling Pathway (AID 444).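 Also: carbachol stimulus at about its EC50 of 1 µM final; % is scaled to controls: 0 for no effect and ±100 for the full control effect.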 As to conditions: Jurkat NFAT-bla M1, carbachol, beta-lactamase ratio, 5 h. Summed up:
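Read-out: CCF4 FRET ratio (460 nm/530 nm) after 1 h RT dye loading, used for %activity and AC50 from titration series. Cells: Jurkat NFAT-β-lactamase/M1 line, treated with compound plus 1 uM carbachol for 5 h, 37 °C.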

For assay [9], the target named is Cytochrome P450 2D6 (Homo sapiens) (UniProt P10635). Kind of assay: qHTS Assay for Inhibitors and Substrates of Cytochrome P450 2D6 (AID 891; active = well fitted curve in the direction sought with a large enough effect; an effect the other way counts as inactive or inconclusive; also: potency is read from the fitted curve at half-maximal effect; nearly all actives have a fitted effect of over 60% in size). As to conditions: recombinant CYP2D6, luciferin-ME EGE luminescence; series mostly up to 11.4 µM. Summed up: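 Luminescent read-out of luciferin formed by 5 nM human CYP2D6 demethylating 30 uM Luciferin-ME EGE (Km level) over 60 min at room temperature after NADPH regeneration addition. Data normalized to full inhibition by 1.43 uM quinidine.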
Chain of Cytochrome P450 2D6 (Homo sapiens) (P10635 whole entry, looked up): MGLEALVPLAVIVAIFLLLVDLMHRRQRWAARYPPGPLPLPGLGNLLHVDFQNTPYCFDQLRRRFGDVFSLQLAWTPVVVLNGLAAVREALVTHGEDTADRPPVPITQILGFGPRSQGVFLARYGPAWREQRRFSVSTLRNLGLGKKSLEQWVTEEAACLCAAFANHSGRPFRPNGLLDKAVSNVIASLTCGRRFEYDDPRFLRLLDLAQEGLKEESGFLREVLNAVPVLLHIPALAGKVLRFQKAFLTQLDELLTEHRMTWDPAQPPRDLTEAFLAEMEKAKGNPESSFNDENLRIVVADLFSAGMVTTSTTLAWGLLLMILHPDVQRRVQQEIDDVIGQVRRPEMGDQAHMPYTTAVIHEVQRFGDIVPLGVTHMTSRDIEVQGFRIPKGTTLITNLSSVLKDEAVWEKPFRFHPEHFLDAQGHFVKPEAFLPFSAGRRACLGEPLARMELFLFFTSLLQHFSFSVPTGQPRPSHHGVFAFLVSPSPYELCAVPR

In assay [10] the target is Cytochrome P450 1A2 (Homo sapiens) (UniProt P05177). Kind of assay: p450-cyp1a2 (AID 410; calls by dose curve;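 also: -100% = full effect of reference inhibitor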). As to conditions: recombinant CYP1A2, luciferin-ME demethylation, luminescence; series mostly up to 11.4 µM. Summed up:
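Read-out is luminescence from luciferin produced by CYP1A2 demethylation of Luciferin-ME (100uM, at Km). Detection reagent stopped the 60 min NADPH-dependent reaction; signals were normalized to 57 uM furafylline.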

Assay [11] deals with Guanine nucleotide-binding protein G(i) subunit alpha-1 (Homo sapiens) (UniProt P63096). Kind of assay: qHTS Assay for Inhibitors of RGS12 GoLoco Motif Activity (Green Fluorophore) (AID 879; active = well fitted curve in the direction sought with a large enough effect; an effect the other way counts as inactive or inconclusive;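 also: 0% = labeled peptide with Gαi1 and full inhibition = labeled peptide alone without protein; negative values mean loss of peptide binding seen as reduced polarization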). As to conditions: Galphai1/FITC-RGS12 GoLoco peptide, fluorescence polarization; series mostly up to 57.1 µM. Summed up:
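A drop in FITC polarization marked displacement of the FITC-tagged RGS12 GoLoco peptide (10 nM) from Gαi1 (50 nM). Compounds were incubated 10 min at room temperature in Tris pH 7.5 buffer containing 150 mM NaCl, 0.1 mM GDP and 0.05% NP40; unlabeled peptide titration served as control.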

A short description of assay [12]: qHTS Assay for Identification of Small Molecule Agonists for Thrombopoietin (TPO) Signaling Pathway (AID 917; active = well fitted curve in the direction sought with a large enough effect; an effect the other way counts as inactive or inconclusive; also: % is scaled to controls: 0 for no effect and ±100 for the full control effect). As to conditions: TPO signaling pathway reporter cells, agonist qHTS; series mostly up to 38.5 µM. Summed up: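 Quantitative HTS for pathway activators: compounds were pin-transferred onto IL-3-starved Ba/F3 cells expressing human TPO receptor, TPO was added at its EC50 (26 pM final), and after 24 hrs at 37 C reporter luciferase was measured.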

Assay [13] addresses Muscarinic acetylcholine receptor M1 (Rattus norvegicus) (UniProt P08482). Description: qHTS Assay for Antagonists of Acetylcholine Muscarinic M1 Receptor: Kinetic Measurement of Intracellular Calcium Response (AID 943; active = well fitted curve in the direction sought with a large enough effect; an effect the other way counts as inactive or inconclusive;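 also: Fluo-4 calcium signal as peak divided by basal fluorescence over 4 min; nearly all actives have a fitted effect of over 75% in size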). As to conditions: M1-expressing cells, kinetic intracellular calcium fluorescence; series mostly up to 35.3 µM. Summed up:
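Quantitative HTS in CHO-M1 (rat receptor) cells: 10 min compound exposure ahead of 100 nM carbachol, Fluo-4 fluorescence followed 4 min, value expressed as peak-to-basal ratio.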

Assay [14] shares this target. Description: qHTS Assay for Antagonists of Acetylcholine Muscarinic M1 Receptor: Measurement of IP-One Response (AID 944; active = well fitted curve in the direction sought with a large enough effect; an effect the other way counts as inactive or inconclusive; also: nearly all actives have a fitted effect of over 75% in size). As to conditions: CHO-M1 cells, IP-One HTRF, antagonist mode; series mostly up to 46.1 µM. Summed up: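 Antagonism was measured as loss of carbachol-driven (EC80) IP1 accumulation in CHO cells carrying rat M1, using a homogeneous IP-One TR-FRET kit read at 620 and 665 nm.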

The target in assay [15] is Pyruvate kinase (Leishmania mexicana) (UniProt Q27686). Kind of assay: qHTS Validation Assay for Inhibitors of Leishmania Mexicana Pyruvate Kinase (AID 945; active = well fitted curve in the direction sought with a large enough effect; an effect the other way counts as inactive or inconclusive;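 also: 0% = DMSO only neutral control wells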). As to conditions: purified L. mexicana pyruvate kinase, enzyme activity, E451W mutant enzyme; series mostly up to 57.5 µM. Summed up:
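Substrate mix (0.5 mM PEP, 0.1 mM ADP, 7 mM MgCl2, 50 mM KCl, pH 7.2 imidazole) received compound by pin tool, then 0.2 nM LmPYK E451W. After 1 h at room temperature, PKLight was added and luminescence measured.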

The target in assay [16] is Pyruvate kinase PKM (Homo sapiens) (UniProt P14618). Kind of assay: qHTS Assay for Activators of Human Muscle Pyruvate Kinase (AID 954; active = well fitted curve in the direction sought with a large enough effect, not every such curve was filed as active;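 also: 0% = uninhibited enzyme and -100% = no enzyme or full thiadiazolimine inhibition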). As to conditions: purified human muscle pyruvate kinase, luciferase-coupled luminescence, 1 h; series mostly up to 57.5 µM. The procedure, abridged:
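PKM2, human, >95% pure, 0.1 nM; PEP 0.5 mM (Km), ADP 0.1 mM; 50 mM imidazole pH 7.2, 50 mM KCl, 0.01% Tween 20, 0.05% BSA; 1 h RT; luciferase luminescence readout.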

For assay [17], the target named is Alpha-galactosidase A (Homo sapiens) (UniProt P06280). Kind of assay: Counterscreen for Glucocerebrosidase Inhibitors: qHTS Assay for Human alpha-Galactosidase at pH 4.5 (AID 992; active = well fitted curve in the direction sought with a large enough effect; an effect the other way counts as inactive or inconclusive; also: 0% is about no effect). As to conditions: purified enzyme, fluorogenic substrate; series mostly up to 76.9 µM. The procedure, abridged:
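Fluorogenic 4-MU alpha-D-galactoside (80 uM) hydrolysis, 2 nM enzyme, pH 4.5 citrate buffer + 0.005% Tween-20; 20 min RT; NaOH/glycine pH 10 stop; Ex365/Em440. Compounds titrated 0.7 nM–77 uM; Hill-equation AC50.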

The target of assay [18] is alpha-glucosidase (Oryza sativa, rice) (UniProt Q653V4). Kind of assay: Counterscreen for Glucocerebrosidase Inhibitors: qHTS Assay for Rice alpha-Glucosidase at pH 5.0 (AID 997; active = well fitted curve in the direction sought with a large enough effect; an effect the other way counts as inactive or inconclusive;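 also: 0% = full activity with enzyme and -100% = basal without enzyme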). As to conditions: rice alpha-glucosidase enzyme activity; series mostly up to 76.9 µM. Summed up: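 Endpoint fluorogenic assay at pH 5.0: compounds (0.7 nM to 77 uM) titrated against 4 nM rice enzyme and 400 uM 4-MU-alpha-glucoside for 20 min at room temperature; NaOH/glycine stop, read ex 365/em 440 nm, Hill-fitted AC50.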
A general note: A counterscreen serves to expose hits that act by an unwanted route or on another target.

The target of assay [19] is Alpha-galactosidase (Coffea arabica) (UniProt Q42656). Description: Counterscreen for Glucocerebrosidase Inhibitors: qHTS Assay for Coffee Bean alpha-Galactosidase at pH 5.9 (AID 998; active = well fitted curve in the direction sought with a large enough effect; an effect the other way counts as inactive or inconclusive;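 also: plate controls were uninhibited enzyme for no effect and no-enzyme basal signal for full effect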). As to conditions: coffee bean alpha-galactosidase enzyme assay; series mostly up to 76.9 µM. Summed up: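 Fluorogenic 4-MU substrate hydrolysis, 80 uM substrate and 2 nM coffee bean alpha-galactosidase, pH 5.9 citrate buffer, 20 min at room temperature, then NaOH/glycine stop. Titration 0.7 nM–77 uM, normalized to no-enzyme and enzyme controls, AC50 via Hill equation.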
Chain of Alpha-galactosidase (Coffea arabica) (Q42656 whole entry, looked up): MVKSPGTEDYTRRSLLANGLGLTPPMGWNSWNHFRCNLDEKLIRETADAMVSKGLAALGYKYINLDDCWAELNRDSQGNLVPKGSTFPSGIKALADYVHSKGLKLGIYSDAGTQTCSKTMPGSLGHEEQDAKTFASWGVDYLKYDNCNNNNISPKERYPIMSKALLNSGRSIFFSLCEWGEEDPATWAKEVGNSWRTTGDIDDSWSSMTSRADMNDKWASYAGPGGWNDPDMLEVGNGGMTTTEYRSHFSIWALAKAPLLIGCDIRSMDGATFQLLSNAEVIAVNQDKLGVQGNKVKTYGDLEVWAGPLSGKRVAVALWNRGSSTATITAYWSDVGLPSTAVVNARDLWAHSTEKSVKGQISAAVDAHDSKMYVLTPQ

The mark [20] stands for this setting: at 7.69 µM (top of the series) unless noted.

Several values for one entry are separate records, joined by “and”; a condition that tells them apart may be missing. Equal entries are not always repeated. Unmarked numbers belong to inactive results. Inconclusive results are not listed. Activity calls are given as the source filed them. Unless noted, calls follow the shape of the dose curve; as a rule, active = well fitted curve in either direction with a large enough effect (not every such curve was filed as active); inconclusive = small, poorly fitted or top-dose-only effect, or another doubt; inactive = flat fitted curve, though single readings scatter. Bounds are passed on as bounds.

Chain of Cytochrome P450 1A2 (Homo sapiens) (P05177 whole entry, looked up): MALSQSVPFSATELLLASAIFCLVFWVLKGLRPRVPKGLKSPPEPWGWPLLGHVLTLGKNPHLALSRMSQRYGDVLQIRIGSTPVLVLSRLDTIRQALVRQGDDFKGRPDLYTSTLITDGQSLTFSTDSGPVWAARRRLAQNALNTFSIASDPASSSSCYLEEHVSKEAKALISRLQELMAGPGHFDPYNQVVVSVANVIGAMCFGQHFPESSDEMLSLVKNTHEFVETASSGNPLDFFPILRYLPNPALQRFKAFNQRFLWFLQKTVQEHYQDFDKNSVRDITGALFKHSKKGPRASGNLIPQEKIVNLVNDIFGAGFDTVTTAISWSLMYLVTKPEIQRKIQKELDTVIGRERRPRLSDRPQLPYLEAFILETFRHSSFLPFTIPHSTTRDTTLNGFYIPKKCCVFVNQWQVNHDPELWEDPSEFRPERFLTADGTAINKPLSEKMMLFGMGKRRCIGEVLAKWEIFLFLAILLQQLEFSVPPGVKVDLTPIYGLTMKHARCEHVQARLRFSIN
Chain of Muscarinic acetylcholine receptor M1 (Rattus norvegicus) (P08482 whole entry, looked up): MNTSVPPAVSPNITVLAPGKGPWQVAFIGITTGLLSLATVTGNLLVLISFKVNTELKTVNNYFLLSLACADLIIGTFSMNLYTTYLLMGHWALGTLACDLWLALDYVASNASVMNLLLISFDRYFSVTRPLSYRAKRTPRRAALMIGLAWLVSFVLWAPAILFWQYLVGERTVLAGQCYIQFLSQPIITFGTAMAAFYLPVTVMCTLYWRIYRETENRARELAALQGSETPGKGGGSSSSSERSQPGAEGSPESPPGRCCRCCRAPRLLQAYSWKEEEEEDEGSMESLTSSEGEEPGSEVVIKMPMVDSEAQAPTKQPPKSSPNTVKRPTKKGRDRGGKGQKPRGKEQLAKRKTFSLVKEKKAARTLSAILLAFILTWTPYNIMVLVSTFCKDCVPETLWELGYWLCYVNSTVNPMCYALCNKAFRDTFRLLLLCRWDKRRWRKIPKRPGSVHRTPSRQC
Chain of Guanine nucleotide-binding protein G(i) subunit alpha-1 (Homo sapiens) (P63096 whole entry, looked up): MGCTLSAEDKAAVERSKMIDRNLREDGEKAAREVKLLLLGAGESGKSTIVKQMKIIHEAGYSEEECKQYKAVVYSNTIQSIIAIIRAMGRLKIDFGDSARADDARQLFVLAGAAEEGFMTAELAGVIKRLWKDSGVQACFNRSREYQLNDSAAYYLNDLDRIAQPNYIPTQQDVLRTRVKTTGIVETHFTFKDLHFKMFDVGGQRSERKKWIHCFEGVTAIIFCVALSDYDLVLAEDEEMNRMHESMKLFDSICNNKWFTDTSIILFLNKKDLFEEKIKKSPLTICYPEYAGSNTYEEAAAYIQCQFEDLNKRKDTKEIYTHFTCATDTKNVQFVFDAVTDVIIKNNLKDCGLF
Chain of Pyruvate kinase (Leishmania mexicana) (Q27686 2-499 E452W): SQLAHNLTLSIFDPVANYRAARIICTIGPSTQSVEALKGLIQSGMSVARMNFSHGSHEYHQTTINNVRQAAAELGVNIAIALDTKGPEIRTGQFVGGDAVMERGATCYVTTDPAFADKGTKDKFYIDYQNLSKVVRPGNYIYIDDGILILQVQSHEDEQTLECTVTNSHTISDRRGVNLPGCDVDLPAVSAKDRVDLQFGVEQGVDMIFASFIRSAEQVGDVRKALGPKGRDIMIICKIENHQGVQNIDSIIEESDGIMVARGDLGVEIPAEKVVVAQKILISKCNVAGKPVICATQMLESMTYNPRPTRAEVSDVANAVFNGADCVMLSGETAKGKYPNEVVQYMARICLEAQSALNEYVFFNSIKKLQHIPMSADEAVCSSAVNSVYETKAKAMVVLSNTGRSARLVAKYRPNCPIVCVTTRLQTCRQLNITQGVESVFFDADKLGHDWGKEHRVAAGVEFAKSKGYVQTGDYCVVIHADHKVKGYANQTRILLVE

In the case of `Oc1c(Cl)c(Cl)c(Cl)c(Cl)c1Cl` (tested in a mixture with another compound), the results for the Potency in assay [1], in assay [4] and in assay [5] were > 11.4 µM, > 46 µM and > 9.22 µM, respectively. For the same molecule, the activity change, negative = inhibition is -9.55% [middle of 4 runs] in assay [2] (setting [20]) and 0.344% [at 11.4 µM] [middle of 4 runs] in assay [6]. In addition, in assay [3] (setting [20]), the activity, negative = inhibition was -12.9% [middle of 4 runs]. Also, the result in [7] was inactive.

Turning to `COc1cccc2c1C(=O)c1c(O)c3c(c(O)c1C2=O)C[C@](O)(/C(C)=N\O)C[C@@H]3O[C@H]1C[C@H](N)[C@@H](O)[C@H](C)O1`, the Potency in [1] was > 11.4 µM; in [4], > 46 µM; in assay [5] it was > 9.22 µM. Besides, the activity change, negative = inhibition is 26.1% in [2] (setting [20]) and -16.4% [at 11.4 µM] in [6]. Moreover, the call in assay [7] was inactive.

With `NC1(P(=O)(O)O)CCCCC1`, the Potency in assay [1] was > 11.4 µM; in [4], > 46 µM. The activity change, negative = inhibition in assay [2] (setting [20]) is 11.8%; in [8] (setting [20]), -8.61%; in assay [6] it was 5.68% [at 11.4 µM]. Besides, the activity, negative = inhibition in [3] (setting [20]) was 4.3%. In assay [7], the outcome was inactive.

`CCc1ccc(CCN2CCCCC2)nc1`: the Potency is > 11.4 µM in assay [1], > 46 µM in assay [4], > 9.22 µM in assay [5] and 1.58 µM (active) in assay [9]. For the same molecule, the figures for the activity change, negative = inhibition in assay [2] (setting [20]), in assay [8] (setting [20]) and in assay [6] were 15.5%, -21.3% and 1.06% [at 11.4 µM], respectively. Moreover, the outcome in assay [7] was inactive.

In the case of `C[C@@H](Cc1ccc(O)cc1)NC[C@@H](O)c1cc(O)cc(O)c1`, the activity change, negative = inhibition is -20.6% in [2] (at 17.2 µM (top of the series)), -23% in assay [2] (at 38 µM (top of the series)), -2.14% in [8] (at 17.2 µM (top of the series)) and -6.03% in assay [8] (at 38 µM (top of the series)). The Potency result in [10], in assay [6], in [13] and in assay [14] was “inactive” throughout. In addition, the figures for the activity, negative = inhibition in assay [3] (at 17.2 µM (top of the series)) and in assay [3] (at 38 µM (top of the series)) were -8.37% and -28.1%, respectively. Besides, in assay [4], the Potency was > 46 µM and > 20.6 µM. Moreover, the molecule was called inactive in assay [7], in assay [11], in [12], in assay [15], in [16] and in assay [17]. Also, the molecule was called inactive in [18] and in [19].

Regarding `CC[C@@]1(O)C(=O)OCc2c1cc1n(c2=O)Cc2cc3c(NC(=O)CN)cccc3nc2-1`, the activity change, negative = inhibition was -9.07% in assay [2] (setting [20]), -12.3% [at 2.29 µM] in assay [10], -29.2% in assay [8] (setting [20]) and -2.05% [at 11.4 µM] in assay [6]. Besides, the activity, negative = inhibition in [3] (setting [20]) is -20.5%. The Potency in assay [4] is > 46 µM; in assay [5], > 9.22 µM. Also, the outcome in assay [7] was inactive.

For the molecule `CC[C@]1(OC(=O)CN)C(=O)OCc2c1cc1n(c2=O)Cc2cc3ccccc3nc2-1`, the Potency is > 11.4 µM in assay [1], > 46 µM in assay [4] and > 9.22 µM in [5]. The figures for the activity change, negative = inhibition in assay [10] and in assay [6] were -17.6% [at 2.29 µM] and -1.42% [at 11.4 µM], respectively. In [7], the molecule was called inactive.
